Inconclusive results are not listed. Activity calls are given as the source filed them. Rule for the calls: active = hit-call score of the fitted dose curve at least 0.9, where 1 is the maximum; inconclusive = response in the unintended direction; inactive = score below 0.9.

This note sets out measurements from PubChem BioAssay (EPA / NIEHS).

The first assay is described as follows: ATG_M_19_TRANS: Attagene TRANS-FACTORIAL HepG2 Assay for M19 Transcription Factor (Internal Marker) (AID 2282974). As to conditions: HepG2 Attagene TRANS-FACTORIAL M19 internal marker reporter. Summed up:
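After transfection of HepG2 with GAL4-UAS-driven reporter constructs, cells are dosed for 24 h. Total RNA is reverse-transcribed, reporter sequences PCR-amplified and labelled, then HpaI-digested and sized by capillary electrophoresis.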
In the case of `Nc1ccn([C@H]2CS[C@@H](CO)O2)c(=O)n1`, the result was inactive.
`Cc1cc(C)nc(NS(=O)(=O)c2ccc(N)cc2)n1`: the compound was called inactive.
As for `CC(Oc1cc(Cl)ccc1Cl)C(=O)O` (configuration not stated), the call was inactive.
Still for that read-out and setting: as for `CN(C)c1ccncc1`, the entry is “inactive”; as for `CN(C)CCOC(C)(c1ccccc1)c1ccccn1` (configuration not stated), “inactive”; as for `CC(=O)OCCCc1ccccc1`, “inactive”.
For the compound `CC(C)C[C@H](NC(=O)OCC1c2ccccc2-c2ccccc21)C(=O)O`, the result was inactive.
For `CC/C=C\CC/C=C/CO`, the compound was called inactive.
With `C=Cc1ccc(C(C)(C)C)cc1`, the call was inactive.
Take `OCCCCC(O)CO` (configuration not stated): the compound was classed as inactive.
Consider `C=CCCCCCCCCCC`, for which the result was inactive.
With `CC1(C)C(=O)N(Cl)C(=O)N1Br`, the call was inactive.
As to `CCC(=O)O[C@@H]1C[C@H]2CC[C@]1(C)C2(C)C`, the compound was classed as inactive.
Still for that read-out and setting: as for `CCCCCCCCCCCCCCCC(=O)OC/C=C(C)/C=C/C=C(C)/C=C/C1=C(C)CCCC1(C)C`, the entry is “inactive”.
Turning to `Cc1cc(CCC(=O)OCCOCCOCCOC(=O)CCc2cc(C)c(O)c(C(C)(C)C)c2)cc(C(C)(C)C)c1O`, the compound was called inactive.
Turning to `C=C[Si]1(C)O[Si](C)(C=C)O[Si](C)(C=C)O[Si](C)(C=C)O1` (configuration not stated), the result was inactive.
For the compound `CCc1ccc(O)c(OC)c1`, the compound was classed as inactive.
For the compound `C/C=C(\C)C(=O)OCCc1ccccc1`, the compound was called inactive.
Turning to `Nc1ccccc1[N+](=O)[O-]`, the compound was called inactive.
Regarding `CC(C)NCC(O)COc1ccc(CC(N)=O)cc1` (configuration not stated), the call was inactive.
Consider `O=CN1CCOCC1`, for which the result was inactive.

Another assay is described as follows: ATG_GAL4_TRANS: Attagene TRANS-FACTORIAL HepG2 Assay for GAL4 (Internal Marker) (AID 2282976). Particulars: HepG2 Attagene TRANS GAL4 internal marker reporter. Put shortly: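 HepG2 cells transiently transfected with multiplexed GAL4-UAS reporter constructs were dosed for 24 h. Reporter mRNA was measured by RT-PCR, 6-FAM primer extension, HpaI digestion and capillary electrophoresis, and gain of signal was fitted relative to DMSO.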
For the compound `CC1(C)CCC[C@]2(C)[C@H]3CCO[C@]3(C)CC[C@@H]12`, the outcome was inactive.
Take `CCCCOC(=O)CCCCCCCC(=O)OCCCC`: the compound was classed as inactive.
Consider `CC(Oc1cc(Cl)ccc1Cl)C(=O)O` (configuration not stated), for which the call was inactive.
Still for that read-out and setting: the result for `CC(C)(N=C=O)c1cccc(C(C)(C)N=C=O)c1` reads “inactive”.
For the compound `CCCCCCC(C)(C)S`, the outcome was inactive.
`CN(C)CCOC(C)(c1ccccc1)c1ccccn1` (configuration not stated): the compound was classed as inactive.
For the compound `CC(=O)OCCCc1ccccc1`, the call was inactive.
On the same count and under the same terms, as for `CC(C)C[C@H](NC(=O)OCC1c2ccccc2-c2ccccc21)C(=O)O`, the entry is “inactive”; as for `C[C@@H]1CCN(C(=O)[C@H](CCCN=C(N)N)NS(=O)(=O)c2cccc3c2NC[C@H](C)C3)[C@@H](C(=O)O)C1`, “inactive”; as for `N#Cc1cscn1`, “inactive”.
The same measure, in the same setting: as for `CC/C=C\CC/C=C/CO`, the entry is “inactive”; as for `C=CCN(CC=C)CC=C`, “inactive”.
On to `C=Cc1ccc(C(C)(C)C)cc1`, for which the outcome was inactive.
Regarding `OCCCCC(O)CO` (configuration not stated), the result was inactive.
Take `C=CCCCCCCCCCC`: the call was inactive.
As to `CCC(=O)O[C@@H]1C[C@H]2CC[C@]1(C)C2(C)C`, the call was inactive.
Take `CC(C)CCCCCCc1ccc(OCCOCCO)cc1`: the result was inactive.
Take `CCCCCCCCCCCCCCCC(=O)OC/C=C(C)/C=C/C=C(C)/C=C/C1=C(C)CCCC1(C)C`: the compound was classed as inactive.
As to `Cc1cc(CCC(=O)OCCOCCOCCOC(=O)CCc2cc(C)c(O)c(C(C)(C)C)c2)cc(C(C)(C)C)c1O`, the result was inactive.
Take `CCCCSCCCC`: the result was inactive.
For `CC(C)NCC(O)COc1ccc(CC(N)=O)cc1` (configuration not stated), the call was inactive.
